This is part of a sample that, as a whole, favours compounds with a hit. Of some 83,000 tested, about 20% had one in any assay.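 Assay: single dose, 48 h. Readout: percent growth (0 = no net growth; negative = cell death). Active: <10.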 Unmarked numbers belong to inactive results. The source made the active and inactive calls.
Key:
Assay in all cases: NCI-60 one-dose screen, 48 h (100 = growth as untreated, 0 = no growth, -100 = all killed)
Conditions in all cases: 10 µM unless noted
NCI-H23 lung = test system: NCI-H23 lung
NCI-H226 lung = test system: NCI-H226 lung
NCI-H322M lung = test system: NCI-H322M lung
HOP-62 NSCLC = test system: HOP-62 NSCLC
NCI-H460 lung = test system: NCI-H460 lung
HOP-92 NSCLC = test system: HOP-92 NSCLC
NCI-H522 lung = test system: NCI-H522 lung
A549/ATCC NSCLC = test system: A549/ATCC NSCLC
786-0 renal = test system: 786-0 renal
COLO 205 colon = test system: COLO 205 colon
DU-145 prostate = test system: DU-145 prostate
K-562 leukemia = test system: K-562 leukemia
MDA-MB-231 breast = test system: MDA-MB-231 breast
RXF 393 renal = test system: RXF 393 renal
SF-268 CNS = test system: SF-268 CNS
SF-539 CNS = test system: SF-539 CNS
UACC-257 melanoma = test system: UACC-257 melanoma
M14 melanoma = test system: M14 melanoma
MALME-3M melanoma = test system: MALME-3M melanoma
SF-295 CNS = test system: SF-295 CNS

Compound | growth (NCI-H23 lung) | growth (NCI-H226 lung) | growth (NCI-H322M lung) | growth (HOP-62 NSCLC) | growth (NCI-H460 lung) | growth (HOP-92 NSCLC) | growth (NCI-H522 lung) | growth (A549/ATCC NSCLC) | growth (786-0 renal) | growth (COLO 205 colon) | growth (DU-145 prostate) | growth (K-562 leukemia) | growth (MDA-MB-231 breast) | growth (RXF 393 renal) | growth (SF-268 CNS) | growth (SF-539 CNS) | growth (UACC-257 melanoma) | growth (M14 melanoma) | growth (MALME-3M melanoma) | growth (SF-295 CNS)
N[C@@H](CO)C(=O)O | 91% | 97.7% | 103% | 105% | 107% | 89.8% | 107% | 102% | 95.1% | 106% | 101% | 110% | 93.4% | 108% | 95.1% | 113% | 104% | 107% |  | 
C=CCOc1c(Br)cc(Br)cc1Br | 53.1% | 81.5% | 45% | 58.6% | 38.5% | 90.6% | 27.6% | 59.7% | 102% | 103% | 81.8% | 52.2% | 44.6% | 76.9% | 68.7% | 45.4% | 79% | 73.5% |  | 
COc1ccc(/C(=C\c2cc(OC)c(OC)c(OC)c2)C(=O)Nc2nc3ccc(Cl)cc3s2)cc1 | 94.4% | 83.2% | 82.5% | 94.9% | 117% | 86.8% | 74.9% | 81% | 91.3% | 108% | 93% |  | 90.9% | 109% | 71.1% | 100% | 92.1% | 105% | 93.8% | 
COc1cc(-c2n/c(=C\c3c(O)[nH]c4cc(Cl)ccc34)cc3c2=Nc2ccccc2-3)cc(OC)c1OC | 45.2% | 89.9% | 62.3% | 23.3% | 59.7% | 27.2% | 54.6% | 59.5% | 34.5% | 58.6% | 30.6% | 49.1% | 53.1% | 28.7% | 22.5% | 62.7% | 40.9% | 37.7% |  | 
COc1ccc(/C=C2\CCCC3=C2N=C2SC(C)=NN2C3c2ccc(OC)c(OC)c2)cc1OC (stereo not given) | 35.5% | 31% | 27.9% | 23.1% | 19.1% | 37.2% | 35.8% | 20.1% | 53% | 22.2% | 16.1% | 14.5% | 28.6% | 40.4% | 39% | 6.88% (active) | 51.9% | 19.8% |  | 25.3%
CC(=O)N[C@@H](CCC(N)=O)C(=O)O | 92.6% | 87.9% | 111% | 102% | 105% | 61.3% | 103% | 88.2% | 82.6% | 124% | 112% | 9.01% (active) | 87.2% | 90% | 108% | 113% | 97.4% | 93.4% |  | 
CN1CCN(c2ccc(N3Cc4ccccc4OC4=C3C(=O)c3c(O)ccc(O)c3C4=O)cn2)CC1 | -23.2% (active) | 35.2% | 4.57% (active) | 1.99% (active) | -22.4% (active) | -58.7% (active) | -53.3% (active) | -4.29% (active) | -77.4% (active) | -77.1% (active) | -95.9% (active) |  | -75.1% (active) | -93.6% (active) | -6.04% (active) | -58.3% (active) | -88.9% (active) | -76.8% (active) | -84.2% (active) | 
CCc1ccc2c(c1)N(CCO)C1=C(C(=O)OC1)C2c1cccc(Br)c1 (stereo not given) | 40.9% | 39.5% | 38.9% | 31% | 11.2% | 75.6% | -26.3% (active) | 29.2% | 34.4% | 5.9% (active) | 12% | 14.8% | 34.9% | 10.9% | 47.2% | -8.23% (active) | 63.4% | 10.8% |  | -19.3% (active)
O=C(Nc1ccc(Br)cc1)Nc1ccccc1Cl | 63.2% | 80% | 119% | 92.7% | 93.3% | 90.5% | 56.8% | 82.5% | 83.4% | 106% | 91.1% | 84.5% | 72.5% | 83% | 93.8% | 89.3% | 88% | 89.2% |  | 
NCCCOc1cc2ccccc2cc1C(=O)NCCCOc1cc2ccccc2cc1C(=O)Nc1ccc(Cl)cc1O | -67.6% (active) | -85.8% (active) | -51.9% (active) | -100% (active) | -72.3% (active) | -75.9% (active) | -65.1% (active) | -75.2% (active) | -82.4% (active) | -54.1% (active) | -21.3% (active) |  | -87.9% (active) | -96.5% (active) | -27.8% (active) | -93.7% (active) | -69.2% (active) | -74.6% (active) | -82.5% (active) | 
Nc1ncnc2c1N=C(c1ccc(F)cc1)CC(c1sc(Cl)nc1Cl)N2 (stereo not given) | 92.9% | 90.1% | 106% | 105% | 101% | 71% | 88.7% | 92.4% | 92.6% | 104% | 98.8% |  | 88.2% | 78.3% | 85.4% | 85.7% | 91% | 109% | 111% | 95.8%
Cc1cc(C#Cc2ccccc2)ccc1-n1c(/C=C/c2ccc(F)cc2)nc2ccccc2c1=O | 71.5% | 84.7% | 87.5% | 122% | 63.6% | 39.2% | 64.1% | 68.5% | 80.4% | 53.3% | 98.5% | 48.5% | 75.9% | 99.1% | 86.4% | 102% | 86.7% | 81.2% |  | 
Cc1ccc(O)c(Cc2ccccc2)c1 | 101% | 106% | 112% | 96.2% | 99% | 52.7% | 93.5% | 101% | 107% | 111% | 108% |  | 96.7% | 103% | 99.6% | 100% | 93.7% | 101% | 143% | 
NC(=Nc1ccccc1)SCCCSC(N)=Nc1ccccc1 | 92.6% | 93.6% | 81.8% | 96.5% | 100% | 41.6% | 69.2% | 89.5% | 102% | 78.7% | 95.7% | 75% | 79.5% | 99.5% | 95.6% | 93.6% | 108% | 95.6% |  | 
COc1ccc(Nc2ncccc2C(=O)NCc2cn(Cc3cc(OC)cc(OC)c3)nn2)cc1 | 103% | 98.3% | 105% | 81.9% | 98.3% | 93.2% | 79.4% | 89.5% | 95.3% | 114% | 95.2% | 84.3% | 105% | 96.1% | 87.2% | 90.3% | 98.1% | 98.7% |  | 
O=C(Nc1ccccc1)C(CCCCN1C(=O)c2ccccc2C1=O)N1C(=O)c2ccccc2C1=O (stereo not given) | 107% | 95.3% | 98% | 109% | 109% | 76.8% | 94.6% | 97.8% | 99.6% | 118% | 95.4% | 82.8% | 109% | 110% | 99.8% | 111% | 106% | 105% |  | 101%
COCCCNCC(=O)Nc1c(C)cccc1C | 110% | 106% | 139% | 107% | 116% | 103% | 112% | 96.7% | 93.8% | 109% | 113% | 120% | 96.6% | 113% | 109% | 95.3% | 106% | 114% |  | 

Source: PubChem BioAssay (NCI)
